{"source": "paper PMC5540273", "about": "(PLoS ONE, 2017);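 further: KINOMEscan kinase panel screen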"}
{"system": "MAP3K1", "conditions": "concentration: 1 μM, replicates: in singlicate; n = 1", "units": {"%Inh": "%"}}
{"smiles": "COc1ccc(-c2coc3ccc(-c4nnc(SCc5ccc(OC)c(C(F)(F)F)c5)o4)cc23)cc1", "%Inh": 0}
{"smiles": "CC(C)c1nc(-c2cccc(NS(=O)(=O)c3c(F)cccc3F)c2F)c(-c2ccnc(Nc3ccc(N4CCOCC4)nc3)n2)s1", "note": "[GSK2008607]", "%Inh": 15}
{"smiles": "Cn1cc(-c2ccc3c(c2)CCN3C(=O)Cc2cccc(F)c2)c2c(N)ncnc21", "note": "[GSK2603358]", "%Inh": 15}
{"smiles": "COc1cc2c(cc1OCCN1CCNCC1)ncc1c3ccc(C#N)cc3[nH]c21", "%Inh": 33}
{"smiles": "Cc1ccc(S(=O)(=O)Nc2ccc(Nc3nccc(Nc4cccc5[nH]ncc45)n3)cc2)cc1", "note": "[GSK581271]", "%Inh": 5}
{"smiles": "Cc1ccc(C)c(NC(=O)NC2CCN(c3ccnc(Nc4ccc(F)cc4)n3)C2)c1", "note": "(centres unmarked) [GSK1379720]", "%Inh": 0}
{"smiles": "CN1CCN(Cc2cccc(-c3ccc4c(Nc5ccc(Oc6ccccc6)cc5)ccnc4c3)c2)CC1", "note": "[GW578342]", "%Inh": 0}
{"smiles": "COc1cc(Nc2nccc(-c3c(-c4cccc(NC(=O)c5c(F)cccc5F)c4)nn4ccccc34)n2)cc(OC)c1OC", "note": "[GSK323521]", "%Inh": 27}
{"smiles": "Cc1cccc(Nc2nc(N[C@H]3CCNC3)ncc2C(N)=O)c1.Cl", "note": "[GSK2197149]", "%Inh": 0}
{"smiles": "Nc1n[nH]c2cnc(-c3ccccc3)cc12", "note": "[SB-642124]", "%Inh": 14}
{"smiles": "Cc1occc1-c1ncc(OC[C@@H](N)Cc2c[nH]c3ccccc23)cc1-c1ccc2[nH]nc(C)c2c1.O=C(O)C(F)(F)F", "note": "[GSK682037]", "%Inh": 11}
{"smiles": "CSc1cccc2c(-c3ccncn3)c(-c3ccc(F)cc3)nn12", "note": "[GW514786]", "%Inh": 14}
{"smiles": "C[C@@H]1CC[C@@H](C(=O)Nc2ccccc2)CN1c1cc(-c2ccc3c(N)n[nH]c3c2)nc(N)n1", "note": "[GSK2286062]", "%Inh": 0}
{"smiles": "CN(C)Cc1ccc(-c2ccc3c(Nc4ccc(Oc5ccccn5)cc4)ccnc3c2)o1", "note": "[GW567148]", "%Inh": 14}
{"smiles": "COc1cc(Nc2ncc3c(C)nc(-c4cc5ccccc5[nH]4)n3n2)cc(OC)c1OC", "note": "[GW869516]", "%Inh": 0}
{"smiles": "Cn1cc(-c2[nH]c3cc(NC(=O)[C@H](N)C4CCCCC4)cc4c3c2C=NNC4=O)cn1", "%Inh": 35}
{"smiles": "FC(F)(F)c1ccc(/C=C/c2cncnc2Nc2ccc3[nH]c(Cc4ccccc4)nc3c2)cc1", "note": "[GW709199]", "%Inh": 0}
{"smiles": "CCCCc1nn2ncccc2c1-c1ccnc(Nc2ccc(N3CCN(C)CC3)cc2)n1", "note": "[GW684941]", "%Inh": 16}
{"smiles": "COCCOCCOc1cc2ncc3c4ccc(C#N)cc4[nH]c3c2cc1OC", "%Inh": 0}
{"smiles": "COc1cccc(-c2ccc3c(NC(=O)C4CC4)n[nH]c3n2)c1", "note": "[SB-710903]", "%Inh": 35}
{"smiles": "COc1cc(Nc2nccc(N3CCC(NC(=O)c4cc5ccccc5s4)C3)n2)cc(OC)c1OC", "note": "(centres unmarked) [GSK1379760]", "%Inh": 7}
{"smiles": "COC(=O)Nc1nc2cc(Oc3ccc(NC(=O)Nc4cc(C(F)(F)F)ccc4F)cn3)ccc2[nH]1.Cl.Cl", "note": "[GW681170]", "%Inh": 11}
{"smiles": "COc1cc(Nc2nccc(N3CCC(NC(=O)Nc4cccc(C(C)=O)c4)C3)n2)cc(OC)c1OC", "note": "(centres unmarked) [GSK1379753]", "%Inh": 1}
{"smiles": "c1ccc(-c2cnc3nccnn23)cc1", "note": "[AH20685]", "%Inh": 0}
{"smiles": "CN1CCN(CCCNc2nccc(-c3c(-c4ccc(F)cc4)nn4cc(C(F)(F)F)ccc34)n2)CC1", "note": "[GW621581]", "%Inh": 4}
{"system": "MAP3K2", "conditions": "concentration: 1 μM, replicates: in singlicate; n = 1", "units": {"%Inh": "%"}}
{"smiles": "COc1ccc(Nc2nccc(NCCNC(=O)c3cc4ccccc4s3)n2)cc1", "note": "[GSK1379896]", "%Inh": 0}
{"smiles": "Clc1ccc(-c2nn3ncccc3c2-c2ccnc(Nc3ccc4c(c3)OCCO4)n2)cc1", "note": "[GW829116]", "%Inh": 7}
{"smiles": "O=C(Nc1cccc(-c2nn3ncccc3c2-c2ccnc(Nc3ccccc3)n2)c1)c1c(F)cccc1F", "note": "[GSK198271]", "%Inh": 35}
{"smiles": "Nc1ncc(-c2ccc3nccc(-c4ccncc4)c3c2)cc1S(=O)(=O)N1CCOCC1", "note": "[GSK1627798]", "%Inh": 19}
{"smiles": "Cl.c1ccc(-c2ccc3c(Nc4ccc5[nH]ccc5c4)ccnc3c2)nc1", "note": "[GW440138]", "%Inh": 0}
{"smiles": "COc1cccc(C2=C(Nc3ccc(Cl)c(C(=O)O)c3)C(=O)NC2=O)c1", "note": "[SB-390769]", "%Inh": 100}
{"smiles": "O=C(Nc1n[nH]c2cc(-c3ccoc3)ccc12)C1CC1", "note": "[SB-738481]", "%Inh": 3}
{"smiles": "CCS(=O)(=O)c1ccc(OC)c(Nc2nccc(-c3c(-c4cccc(NC(=O)c5c(F)cccc5F)c4)nn4ncccc34)n2)c1", "note": "[GSK326180]", "%Inh": 6}
{"smiles": "CN(c1ccc(NC(=O)Nc2cc(C(F)(F)F)ccc2F)cc1)c1ccnc(Nc2ccc(S(N)(=O)=O)cc2)n1", "note": "[GW809893]", "%Inh": 7}
{"smiles": "Oc1cc(Nc2ccnc3cc(I)ccc23)ccc1F", "note": "[GW552771]", "%Inh": 9}
{"smiles": "CC(=O)N1CCN(c2ccc(Nc3nccc(-c4sc(C(C)C)nc4-c4cccc(NS(=O)(=O)c5cccc(Cl)c5)c4)n3)cn2)CC1", "note": "[GSK1660437]", "%Inh": 0}
{"smiles": "Cn1cc(-c2ccc3c(c2)CCN3C(=O)Cc2cccc(Cl)c2)c2c(N)ncnc21", "note": "[GSK2606590]", "%Inh": 84}
{"smiles": "COc1ccc(-c2coc3ccc(-c4nnc(SCc5ccc(OC)c(C(F)(F)F)c5)o4)cc23)cc1", "%Inh": 10}
{"smiles": "CC(C)c1nc(-c2cccc(NS(=O)(=O)c3c(F)cccc3F)c2F)c(-c2ccnc(Nc3ccc(N4CCOCC4)nc3)n2)s1", "note": "[GSK2008607]", "%Inh": 97.7}
{"smiles": "Cn1cc(-c2ccc3c(c2)CCN3C(=O)Cc2cccc(F)c2)c2c(N)ncnc21", "note": "[GSK2603358]", "%Inh": 84}
{"smiles": "COc1cc2c(cc1OCCN1CCNCC1)ncc1c3ccc(C#N)cc3[nH]c21", "%Inh": 4}
{"smiles": "Cc1ccc(S(=O)(=O)Nc2ccc(Nc3nccc(Nc4cccc5[nH]ncc45)n3)cc2)cc1", "note": "[GSK581271]", "%Inh": 3}
{"smiles": "Cc1ccc(C)c(NC(=O)NC2CCN(c3ccnc(Nc4ccc(F)cc4)n3)C2)c1", "note": "(centres unmarked) [GSK1379720]", "%Inh": 0}
{"smiles": "CN1CCN(Cc2cccc(-c3ccc4c(Nc5ccc(Oc6ccccc6)cc5)ccnc4c3)c2)CC1", "note": "[GW578342]", "%Inh": 0}
{"smiles": "COc1cc(Nc2nccc(-c3c(-c4cccc(NC(=O)c5c(F)cccc5F)c4)nn4ccccc34)n2)cc(OC)c1OC", "note": "[GSK323521]", "%Inh": 56}
{"smiles": "Cc1cccc(Nc2nc(N[C@H]3CCNC3)ncc2C(N)=O)c1.Cl", "note": "[GSK2197149]", "%Inh": 88}
{"smiles": "Nc1n[nH]c2cnc(-c3ccccc3)cc12", "note": "[SB-642124]", "%Inh": 12}
{"smiles": "Cc1occc1-c1ncc(OC[C@@H](N)Cc2c[nH]c3ccccc23)cc1-c1ccc2[nH]nc(C)c2c1.O=C(O)C(F)(F)F", "note": "[GSK682037]", "%Inh": 96.9}
{"smiles": "CSc1cccc2c(-c3ccncn3)c(-c3ccc(F)cc3)nn12", "note": "[GW514786]", "%Inh": 0}
{"smiles": "C[C@@H]1CC[C@@H](C(=O)Nc2ccccc2)CN1c1cc(-c2ccc3c(N)n[nH]c3c2)nc(N)n1", "note": "[GSK2286062]", "%Inh": 16}
{"smiles": "CN(C)Cc1ccc(-c2ccc3c(Nc4ccc(Oc5ccccn5)cc4)ccnc3c2)o1", "note": "[GW567148]", "%Inh": 0}
{"smiles": "COc1cc(Nc2ncc3c(C)nc(-c4cc5ccccc5[nH]4)n3n2)cc(OC)c1OC", "note": "[GW869516]", "%Inh": 0}
{"smiles": "Cn1cc(-c2[nH]c3cc(NC(=O)[C@H](N)C4CCCCC4)cc4c3c2C=NNC4=O)cn1", "%Inh": 98.3}
{"smiles": "FC(F)(F)c1ccc(/C=C/c2cncnc2Nc2ccc3[nH]c(Cc4ccccc4)nc3c2)cc1", "note": "[GW709199]", "%Inh": 0}
{"smiles": "CCCCc1nn2ncccc2c1-c1ccnc(Nc2ccc(N3CCN(C)CC3)cc2)n1", "note": "[GW684941]", "%Inh": 37}
{"smiles": "COCCOCCOc1cc2ncc3c4ccc(C#N)cc4[nH]c3c2cc1OC", "%Inh": 0}
{"smiles": "COc1cccc(-c2ccc3c(NC(=O)C4CC4)n[nH]c3n2)c1", "note": "[SB-710903]", "%Inh": 15}
{"smiles": "COc1cc(Nc2nccc(N3CCC(NC(=O)c4cc5ccccc5s4)C3)n2)cc(OC)c1OC", "note": "(centres unmarked) [GSK1379760]", "%Inh": 0}
{"smiles": "COC(=O)Nc1nc2cc(Oc3ccc(NC(=O)Nc4cc(C(F)(F)F)ccc4F)cn3)ccc2[nH]1.Cl.Cl", "note": "[GW681170]", "%Inh": 0}
{"smiles": "COc1cc(Nc2nccc(N3CCC(NC(=O)Nc4cccc(C(C)=O)c4)C3)n2)cc(OC)c1OC", "note": "(centres unmarked) [GSK1379753]", "%Inh": 22}
{"smiles": "c1ccc(-c2cnc3nccnn23)cc1", "note": "[AH20685]", "%Inh": 0}
{"smiles": "CN1CCN(CCCNc2nccc(-c3c(-c4ccc(F)cc4)nn4cc(C(F)(F)F)ccc34)n2)CC1", "note": "[GW621581]", "%Inh": 0}
